# Results as given in the supplement of paper PMC3334620.
# The full ranking holds about 33,000 sequences; the median of “E-score (-0.5 to 0.5)” is about -0.011, and the highest 2% start at about 0.28. For the sample, the highest values were picked, then their nearest neighbours and some sequences at random.
# Target: T1, Gcr1 (UniProt P07261)
# T1 sequence: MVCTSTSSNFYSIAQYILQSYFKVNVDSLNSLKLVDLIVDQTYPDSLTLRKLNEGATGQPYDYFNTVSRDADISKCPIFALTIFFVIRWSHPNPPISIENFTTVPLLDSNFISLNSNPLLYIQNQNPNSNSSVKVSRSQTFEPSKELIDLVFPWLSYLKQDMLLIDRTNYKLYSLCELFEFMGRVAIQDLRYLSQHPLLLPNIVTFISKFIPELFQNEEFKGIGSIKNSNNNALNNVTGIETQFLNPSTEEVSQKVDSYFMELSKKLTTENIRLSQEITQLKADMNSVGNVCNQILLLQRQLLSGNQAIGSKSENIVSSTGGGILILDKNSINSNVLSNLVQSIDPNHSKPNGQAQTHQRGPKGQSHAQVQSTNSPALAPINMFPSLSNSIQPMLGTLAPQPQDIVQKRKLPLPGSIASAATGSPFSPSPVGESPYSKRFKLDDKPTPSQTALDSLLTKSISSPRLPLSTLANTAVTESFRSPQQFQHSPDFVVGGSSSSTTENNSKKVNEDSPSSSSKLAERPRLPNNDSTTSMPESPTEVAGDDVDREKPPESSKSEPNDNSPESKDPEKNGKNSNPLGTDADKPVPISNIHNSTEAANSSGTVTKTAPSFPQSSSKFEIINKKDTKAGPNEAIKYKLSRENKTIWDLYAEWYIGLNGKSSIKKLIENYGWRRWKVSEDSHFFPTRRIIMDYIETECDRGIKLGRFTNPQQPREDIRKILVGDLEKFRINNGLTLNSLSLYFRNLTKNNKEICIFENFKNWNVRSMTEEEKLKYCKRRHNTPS
# Experiment: PBM E-score (8-mer binding enrichment) (E-score (-0.5 to 0.5)); higher = stronger / more preferred TF binding
# Conditions: protein concentration: 100 nM; construct: GST-full length
# Protocol: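 Universal 'all 10-mer' protein binding microarrays (Agilent AMADID 015681) probed with GST-tagged S. cerevisiae TFs (full-length or DBD) made by in vitro transcription/translation (PURExpress), about 100-200 nM. Bound TF was detected with fluorescent anti-GST. Each ungapped 8-mer (which stands for itself and its reverse complement) is scored by the PBM enrichment score (E-score), a modified Wilcoxon-Mann-Whitney statistic from -0.5 to +0.5, computed with the Universal PBM Analysis Suite. Scale: above 0.35 generally sequence-specific binding.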
row,Sequence,PBM E-score
1,TAGTGGCA,0.289
2,CCCGTCTC,-0.0723
3,CTGTTGGA,0.103
4,ACGCAGCT,0.308
5,AGGCTTCC,0.436
6,AGAAGCTG,0.348
7,CGTATCTA,0.0661
8,CGATGCCA,0.156
9,CTCCCAAG,0.0273
10,CAGGTCAA,-0.173
11,CGGCTACC,0.0369
12,ACGTATAA,0.132
13,TGCATCCA,0.182
14,AAGCATCC,0.404
15,AGATGCCG,0.273
16,CCTGAGAC,-0.0674
17,CGAACCAC,0.0103
18,TCAAGGCA,-0.127
19,ATTCCAGG,0.097
20,CAACTGGC,0.0226
21,ACTTCCCA,0.0658
22,ATGGAACA,-0.0319
23,AGGAAGCG,0.354
24,CATAACCC,-0.121
25,GGCAGCCC,0.324

row,Sequence,PBM E-score
1,CATGCCTC,-0.101
2,AGGAATCA,0.144
3,AAGTGGCA,0.238
4,CCAGTAAG,0.222
5,CTCCACTC,0.022
6,CAGAAGCG,0.223
7,GCGCCCAC,0.317
8,GGGAGCCC,0.226
9,AGATTCCT,0.399
10,CTTCCTTA,0.153
11,ATCCTGAC,0.163
12,ACGCATCG,-0.00937
13,CTGGTGCC,0.352
14,CAGACGCA,0.175
15,CGCCGGGC,-0.0527
16,AGCTGCCA,0.385
17,CGAACCTA,-0.117
18,TAGTATGA,0.0561
19,CAGAAGCC,0.306
20,ACGTGTAT,0.0211
21,GGACGCTA,0.363
22,AGGGCACC,0.13
23,AAACCCGG,0.0332
24,CCCTGGCA,-0.00029
25,CTTGGTTC,0.149

row,Sequence,PBM E-score
1,CCAGATTA,0.233
2,GGATCCAC,0.302
3,ACTGTATC,-0.275
4,ATCATCCG,-0.191
5,GCAGCTAC,0.267
6,CTCTGTTC,-0.0161
7,CTGCGCCA,-0.135
8,CTTCCAAA,0.338
9,ATGGCGCA,-0.122
10,CGGGCTGC,0.234
11,TATGCTAA,-0.0329
12,AGAAGCCT,0.273
13,GACAGCTA,-0.113
14,AACAATGT,0.0351
15,ACGCCATG,-0.0676
16,AGTTTTAT,0.112
17,AAAGGGTG,-0.0719
18,CCGGATTA,-0.0163
19,CGAAGTAC,-0.022
20,TCCGGAAA,0.172
21,CCCAGAAG,0.233
22,AGACGCAG,0.0695
23,ATCCACTC,0.318
24,CCCACAAA,0.305
25,GAAAACCA,0.084

row,Sequence,PBM E-score
1,CTTTGGAC,-0.147
2,ATACTATA,-0.0912
3,ACTCCAAA,0.116
4,GAGGAAGC,0.391
5,AAAGTGGT,0.167
6,GTGCACTA,-0.146
7,CAACTTAC,-0.127
8,AAGGAATA,-0.159
9,GGGCGCCC,0.459
10,ACGAAGCT,0.399
11,CGGAAGCC,0.451
12,CCCTGTAA,0.308
13,AGTCAGCG,0.0668
14,CCAGGAAG,0.166
15,ACACAAGG,-0.0735
16,TGCTGGAA,0.136
17,ACGGTATC,-0.0774
18,CGAAACAC,0.13
19,GACTTTCA,0.0748
20,CAAGCCAC,-0.124
21,GATTAGGA,0.169
22,TCTGCAGA,-0.194
23,GCTCGACC,0.00687
24,ACTTGCAC,-0.126
25,CCGGATGC,0.4

row,Sequence,PBM E-score
1,TGTTCAAA,-0.014
2,ATACGAAG,0.293
3,AACTTCGG,-0.0312
4,AGCCCCTA,-0.0303
5,CAACGCTG,-0.0977
6,TGATACCA,0.107
7,ACCCGCCC,-0.135
8,CGGAATCA,0.0684
9,AGATGCCT,0.17
10,AGTAGCAC,0.287
11,CAGATAAC,-0.13
12,CCATCGTA,-0.145
13,GCGCACCC,-0.0278
14,CAAGAATA,0.19
15,ATTACTGC,-0.0604
16,CGTGGTGC,-0.0202
17,ACCACAAA,0.236
18,GCTTCTCA,0.299
19,ACCACTCA,-0.067
20,GATGCCAC,0.342
21,CCCTATAA,0.141
22,CCGGCGCC,0.317
23,AGGACGCC,0.453
24,CTGGATTA,0.246
25,GGAGTAAC,-0.116

row,Sequence,PBM E-score
1,GCCTTCTA,0.131
2,GCGTCCCC,0.304
3,GAGGCTGC,0.253
4,CCGAAGCC,0.136
5,TAGAAGAA,0.352
6,GCGCTAAA,0.232
7,CGCCGACG,0.0121
8,AAGCCTTC,-0.191
9,GCCTCTAA,0.265
10,AGCAGCAG,-0.0192
11,ACTTCCAC,0.261
12,AACGCAGC,0.0364
13,GCGGGGCC,0.131
14,CGGCGCCA,0.308
15,ACACCCTA,-0.021
16,TACCTCTA,0.238
17,TGGGCAAA,-0.213
18,AATAGTGA,0.0209
19,GGGTTCCA,0.419
20,ACTCCTTA,0.0309
21,GGCTGCCC,0.272
22,TATCCCCA,0.052
23,GGGAACCC,0.336
24,ACTAGCGG,-0.0781
25,CGGGTGCC,0.377

row,Sequence,PBM E-score
1,ACGACGGG,0.00739
2,CTATCGAC,-0.0454
3,CGAGCTTA,-0.185
4,AAATCTTA,0.111
5,ACGGCACC,0.142
6,AACTGTGC,-0.181
7,CTGGAATC,0.407
8,ACTTCCTC,0.243
9,AGTCCCGG,0.108
10,AATACCGA,0.0609
11,ATTTCGGA,0.285
12,AAGAAAAA,0.164
13,GCGGAAGA,-0.195
14,AACTACTG,-0.0124
15,ATCGTGGA,0.148
16,ACTCTAGG,-0.0525
17,AAGAATCC,0.391
18,ACTGGAAA,0.0867
19,TGGATTAA,0.0316
20,CGTCGGTA,-0.15
21,GTCACCAA,0.0813
22,AAGTTGCG,0.211
23,CGGGAGCC,0.337
24,CGGATGTC,0.0736
25,GCTTTCTA,-0.196
